# Sampled rows, rich in hits. Any-hit rate of the full collection: about 0.93%.
# CIT2-GFP yeast – modulators of TOR pathway CIT2-GFP in S. cerevisiae; GFP response vs DMSO, % at 10 µM; actives 0.065% (n = 320,000); AID 2029; S. cerevisiae CIT2-GFP strain, flow cytometry, 3 h; 100 means same as DMSO wells;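 active means GFP response relative to DMSO above a set limit, near the screen mean plus 3 SD, cut at about 150% in these data; inconclusive means Fewer than 70 cells measured for a yeast strain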;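 further: ratio of well median GFP fluorescence to mean of DMSO wells on the plate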
# AGP1 TOR yeast – yeast TOR pathway AGP1-GFP modulation; actives 0.02% (n = 320,000); S. cerevisiae AGP1-GFP multiplex flow cytometry, 3 h; GFP as percent of DMSO wells; GFP response vs DMSO, % at 10 µM;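 active means GFP response relative to DMSO above a set limit, near screen average plus 3 SD, cut at about 150% in these data; inconclusive means fewer than 70 cells counted for the yeast strain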;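 further: median GFP channel fluorescence of the gated AGP1 strain per well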
# LAP4 TOR yeast – modulators of TOR pathway LAP4-GFP in S. cerevisiae | S. cerevisiae LAP4-GFP multiplex, flow cytometry GFP, 3 h; median GFP as percent of DMSO wells | GFP response vs DMSO, % at 10 µM | actives 0.34% (n = 320,000) | AID 2023;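 active means GFP response vs DMSO above a set limit, about the screen mean plus 3 SD, cut at about 150% in these data; inconclusive means under 70 cell events counted for the yeast strain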
# RPL19A TOR yeast – modulators of TOR pathway RPL19A-GFP in S. cerevisiae; S. cerevisiae RPL19A-GFP strain, flow cytometry, 3 h; stronger effect = lower value; percent response vs DMSO, % at 10 µM; actives 0.3% (n = 330,000); AID 2025;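 active means percent response vs DMSO below 50%; inconclusive means fewer than 70 events counted for the yeast strain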;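 further: median channel GFP fluorescence of the barcoded RPL19A-GFP strain; ratio of sample median GFP to plate DMSO average so 100% = DMSO; lower means less RPL19A-GFP as with rapamycin TOR inhibition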
# MEP2-GFP yeast – alters MEP2-GFP fluorescence in TOR pathway yeast screen; S. cerevisiae MEP2-GFP strain, flow cytometry GFP, 3 h; 100% = DMSO control level; actives 0.51% (n = 330,000); GFP response vs DMSO, % at 10 µM;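 active means GFP response versus DMSO above a set limit, roughly screen mean plus 3 SD, cut at about 180% in these data; inconclusive means fewer than 70 cells counted for a yeast strain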;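 further: median GFP fluorescence of the barcode-gated MEP2-GFP cells per well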
# LAP4 cherry2 – yeast LAP4-GFP modulation, second cherry pick. shares compounds with LAP4 TOR yeast. S. cerevisiae LAP4-GFP strain, flow cytometry GFP, 3 h. GFP response vs DMSO, % at 10 µM. actives 20% (n = 590);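 active means GFP signal as percent of the solvent control above about 150%, meaning raised reporter expression, limit read from the data; inconclusive means fewer than 70 cells counted in the well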;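 further: ratio of well median GFP fluorescence to plate DMSO mean so 100% = DMSO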
# MEP2-GFP pick2 – reconfirmed MEP2-GFP TOR pathway modulator in yeast. shares compounds with LAP4 TOR yeast. S. cerevisiae MEP2-GFP strain, flow cytometry GFP, 3 h. GFP response vs DMSO, % at 10 µM. actives 10% (n = 590). AID 2622;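 active means GFP signal above 150% of the solvent control wells, that is a rise of more than half; inconclusive means fewer than 70 yeast cells counted in the well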;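 further: median channel GFP fluorescence of all gated yeast cells per well; ratio of median GFP to plate DMSO average so 100% = DMSO level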
# RPL19A GFP CP2 – reconfirmed modulator of RPL19A-GFP TOR reporter in yeast; shares compounds with LAP4 TOR yeast; S. cerevisiae RPL19A-GFP strain, flow cytometry GFP, 3 h; stronger effect = lower value; 100% means same as DMSO wells; GFP response vs DMSO, % at 10 µM; actives 3% (n = 590);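 active means under 65% GFP response relative to DMSO; inconclusive means yeast strain with under 70 measured events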;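 further: median GFP channel fluorescence per well over the all cells gate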
# CIT2 GFP CP2 – reconfirmed modulator of CIT2-GFP TOR reporter in yeast. AID 2624. GFP response vs DMSO, % at 10 µM. shares compounds with LAP4 TOR yeast. actives 8% (n = 590). S. cerevisiae CIT2-GFP strain, flow cytometry GFP, 3 h; DMSO control wells read 100%;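 active means GFP response vs DMSO above about 150%, limit read from the data; inconclusive means fewer than 70 events counted for a yeast strain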;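 further: median green fluorescence per well over all gated yeast cells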
# AGP1 GFP CP2 – reconfirmed modulator of AGP1-GFP TOR reporter in yeast. shares compounds with LAP4 TOR yeast. S. cerevisiae AGP1-GFP strain, flow cytometry GFP, 3 h. percent response vs DMSO, % at 10 µM. 590 tested, under 10 active. AID 2643;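 active means over 150 percent of DMSO response; inconclusive means yeast strain measured with under 70 events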;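 further: median GFP channel fluorescence over all cells without mother daughter split; sample median GFP divided by mean DMSO control so 100% equals DMSO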
# s288c autofluor – counter-screen for compound autofluorescence in yeast s288c cells; fluorescence change (kMESF span) at 33 µM; shares compounds with LAP4 TOR yeast; S. cerevisiae s288c, 520 nm autofluorescence, flow cytometry, 3 h; stronger effect = higher value; zero means same as solvent-only cells; 610 tested, under 10 active;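 active means fluorescence span over the dose series, or activity score, above about 33, limit read from the data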
# s288c autofl DR – TOR screen hit shows autofluorescence in yeast s288c. fluorescence change (span) at 33 µM. shares compounds with LAP4 TOR yeast. S. cerevisiae s288c parental, compound autofluorescence, flow cytometry, 3 h. 110 tested, under 10 active;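 active means fluorescence change span, or the activity score built from it, above 25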
# TORC1 bypass gr – stops wildtype yeast growth while TORC1 bypass cells still grow. growth rating (0-3) at 30 µM. 120 tested, under 10 active. S. cerevisiae BY4741 spot growth rating, 48-72 h; stronger effect = lower value. AID 504456. shares compounds with LAP4 TOR yeast;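 active means growth rating at most 1 for wild type yeast while the TORC1 bypass strain still grows fully, rated 3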
# An asterisk follows results filed as active; ? = inconclusive; · = no result shown; + = active, no number; [ ] = remark or other dose.
SMILES,CIT2-GFP yeast,AGP1 TOR yeast,LAP4 TOR yeast,RPL19A TOR yeast,MEP2-GFP yeast,s288c autofluor,others
Cc1cc2nc(CN(C)Cc3c(C(=O)N(C)C)nc4ccc(Cl)cn34)[nH]c2cc1C,100,97,100,96,104,·,
CC[n+]1ccc(/C=C/c2c[nH]c3ccccc23)cc1,114,102,103,106,116,·,
CNc1nc(N)c([N+](=O)[O-])c(Nc2ccccc2)n1,·,·,·,·,·,·,s288c autofl DR=0.63;TORC1 bypass gr=3
COCCn1c(=O)[nH]c2cc(C(=O)Nc3cc(C)cc(C)c3)ccc2c1=O,110,110,100,108,106,·,
CN(C)CCNC(=O)Nc1ccc(Cl)c(Cl)c1,98,110,104,101,108,·,
CC(C)(C)n1nc(-c2ccc(Cl)cc2)c2c(N)ncnc21,43,83,182*,43*,106,-1,s288c autofl DR=0.32;TORC1 bypass gr=3
C/C(=N\NC(=O)c1cc(Br)ccc1O)c1ccccn1,89,96,120,108,118,·,
CC(C)C[C@]1(c2ccccc2)ON(c2ccccc2C(F)(F)F)C1=O,97,74,88,100,89,-0.1,LAP4 cherry2=104;MEP2-GFP pick2=100;RPL19A GFP CP2=105;CIT2 GFP CP2=112;AGP1 GFP CP2=99
Cc1cc(NC(=O)c2cccnc2)ccc1NC(=O)c1cc2ccccc2o1,92,94,96,93,92,·,
Cc1ccc(C(CC(=O)O)NC(=O)c2ccc(S(=O)(=O)N3CC(C)OC(C)C3)cc2)cc1 (stereo not given),110,97,114,100,196*,0,LAP4 cherry2=98;MEP2-GFP pick2=100;RPL19A GFP CP2=99;CIT2 GFP CP2=96;AGP1 GFP CP2=99
COc1ccccc1N1C(=O)CC(c2ccccc2)CC1=O,99,100,95,99,98,·,
CC1CCN(Cc2nnnn2CCCC(=O)N(C)C2CCOC2)CC1 (stereo not given),95,98,93,97,104,·,
Cc1cccc(Nc2nc(-c3cccs3)cs2)n1,106,102,133,90,98,·,
Brc1ccc(Oc2nsnc2N2CCOCC2)cc1,82,27,95,100,180*,·,LAP4 cherry2=96;MEP2-GFP pick2=103;RPL19A GFP CP2=102;CIT2 GFP CP2=104;AGP1 GFP CP2=97
COc1cccc(C(=O)NCCS(=O)(=O)NCc2ccco2)c1,84,102,151*,85,88,·,LAP4 cherry2=101;MEP2-GFP pick2=105;RPL19A GFP CP2=100;CIT2 GFP CP2=103;AGP1 GFP CP2=100
Cc1nc(-c2ccccc2OC(F)(F)F)[nH]c(=O)c1Cl,96,100,109,93,99,·,
CCCCC1OC23CCCCC2C(C#N)(C(=N)O3)C1(C#N)C#N (stereo not given),93,70,97,64,189*,0.31,
O=C(c1ccc(Cl)cc1)N1CCN(c2cccc3[nH]ccc23)CC1,91,98,259*,65,87,-0.2,
Cc1ccc(S(=O)(=O)Nc2ccc(C(OC(=O)c3ccccc3[N+](=O)[O-])(C(F)(F)F)C(F)(F)F)cc2)cc1,101,96,86,100,102,·,
Cc1cc(/C=C2/SC(=S)N(c3ccc([N+](=O)[O-])cc3)C2=O)c(C)n1-c1cccnc1,142,97,115,103,144,·,
NC(=O)C1CCN(C(=O)c2cc(Cl)c3c(c2)OCCO3)CC1,71,99,183*,83,95,·,LAP4 cherry2=99;MEP2-GFP pick2=98;RPL19A GFP CP2=101;CIT2 GFP CP2=106;AGP1 GFP CP2=100
Cc1ccc(/C=C2/SC(=S)N(C3CCCCC3)C2=O)o1,88,81,158*,93,92,0.2,
CCOc1ccc(/C=N/Nc2cc(=O)n(C)c(=O)n2C)cc1,109,112,87,115,93,·,
COC(=O)Nc1ccc(S(=O)(=O)N(CCO)CC(F)(F)C(F)F)cc1,96,88,86,89,96,·,
O=c1oc(-c2ccccc2F)nc2c1cnn2-c1ccccc1,96,101,103,99,103,·,
SMILES,CIT2-GFP yeast,AGP1 TOR yeast,LAP4 TOR yeast,RPL19A TOR yeast,MEP2-GFP yeast,s288c autofluor,others
COc1ccccc1N1CC(C(=O)Nc2nnc(SC)s2)CC1=O (stereo not given),96,104,101,104,99,·,
COc1ccc(-c2nc(C)sc2CC(=O)O)cc1OC,105,98,99,94,96,·,
O=C(Nc1ccc(Cl)cc1)C(Cl)C(=O)c1ccccc1 (stereo not given),102,97,107,102,90,·,
CS/C(=C/[N+](=O)[O-])Nc1cccc2c1C(C)CC2(C)C (stereo not given),94,91,101,101,103,·,
CCCNc1nc(C)cc(-c2cc(C(=O)NCc3ccccc3)on2)n1,92,82,153*,97,93,·,LAP4 cherry2=101;MEP2-GFP pick2=98;RPL19A GFP CP2=98;CIT2 GFP CP2=97;AGP1 GFP CP2=97
Cc1c(Cc2ccccc2)c(NCCN(C)C)n2c(nc3ccccc32)c1C#N,77,101,198*,109,126,2,
Cc1c2cnn(CC(=O)NCCN3CCOCC3)c(=O)c2c(C)n1Cc1ccc(F)cc1,95,101,98,103,96,·,
Cc1cccn2c(=O)c3cc(C(=O)NCc4ccco4)c(=N)n(CCOCCO)c3nc12,?,?,102,35*[may fluoresce violet],239*[may fluoresce violet],·,
O=C1CCN(S(=O)(=O)c2ccccc2)CCN1CCOCc1ccc(F)cc1,108,108,179*,81,190*,0,LAP4 cherry2=97;MEP2-GFP pick2=95;RPL19A GFP CP2=98;CIT2 GFP CP2=103;AGP1 GFP CP2=99
